Test results reported in PubChem BioAssay AID1159580 (chemical genetic matrix, 2015).
Several values for one entry are separate records, joined by “and”; a condition that tells them apart may be missing. Equal entries are not always repeated. Screen size: about 5,500 compounds; about 2,000 (36%) were called active. Another 18% or so got no clear call; they are omitted. Cut-off read from the data, not from the text of the source: active = normalized growth mostly below about 0.91 (no sharp cut-off); inconclusive = no clear call, values can overlap the other calls; inactive = mostly above about 0.92. This is one part of the list.

Experiment: chemical genetic growth profiling, strain panel (AID 1159580);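 note: tested at 20 µM; growth read once vehicle control cultures reached saturation at 30 °C; 1 = growth at the plate median or of vehicle wells; lower values mean less growth of the strain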
Details: S. cerevisiae deletion strains, growth OD

Measured: normalized growth

CC1OC(O[C@H]2/C=C/C=C/C=C/C=C/C=C/C=C/C=C/[C@H](C)[C@@H](O)[C@@H](C)[C@H](C)OC(=O)CC(O)CC(O)CCC(O)C(O)CC(O)C[C@]3(O)C[C@H](O)C(C(=O)O)C(C2)O3)C(O)[C@H](N)C1O (stereo partly specified)
1.01 (inactive) and 0.099 (active): locus YHR030C, strain SLT2, stronger effect = lower value
0.993 (inactive) and 0.102 (active): locus YJL095W, strain BCK1, stronger effect = lower value
inactive: locus YAL030W, strain snc1, stronger effect = lower value 0.995 | locus YBL061C, strain skt5, stronger effect = lower value 1 | locus YBR009C, strain hhf1, stronger effect = lower value 0.987 | locus YBR021W, strain FUR4, stronger effect = lower value 1.02 | locus YBR023C, strain chs3, stronger effect = lower value 0.957 | locus YBR229C, strain ROT2, stronger effect = lower value 0.996 | locus YBR231C, strain swc5, stronger effect = lower value 0.912 | locus YBR279W, strain paf1, stronger effect = lower value 0.984 | locus YCL011C, strain gbp2, stronger effect = lower value 1 | locus YCL016C, strain dcc1, stronger effect = lower value 0.996 | locus YCL029C, strain bik1, stronger effect = lower value 1.02 | locus YCL069W, strain vba3, stronger effect = lower value 0.977 | locus YDL035C, strain GPR1, stronger effect = lower value 1 | locus YDL040C, strain nat1, stronger effect = lower value 1.01 | locus YDL074C, strain BRE1, stronger effect = lower value 1.03 | locus YDL101C, strain DUN1, stronger effect = lower value 1 | locus YDL134C, strain PPH21, stronger effect = lower value 0.986 | locus YDL185W, strain tfp1, stronger effect = lower value 1.04 | locus YDL192W, strain arf1, stronger effect = lower value 1.01 | locus YDR101C, strain arx1, stronger effect = lower value 1.06 | locus YDR162C, strain NBP2, stronger effect = lower value 0.974 | locus YDR297W, strain sur2, stronger effect = lower value 0.981 | locus YDR318W, strain mcm21, stronger effect = lower value 0.999 | locus YDR388W, stronger effect = lower value 1.02 | locus YDR502C, strain sam2, stronger effect = lower value 1.01 | locus YEL061C, strain CIN8, stronger effect = lower value 1.01 | locus YER015W, strain faa2, stronger effect = lower value 1 | locus YER110C, stronger effect = lower value 1.01 | locus YER155C, strain BEM2, stronger effect = lower value 1 | locus YER167W, strain BCK2, stronger effect = lower value 1.01 | locus YGL078C, strain dbp3, stronger effect = lower value 1 | locus YGL167C, strain pmr1, stronger effect = lower value 1.05 | locus YGL173C, strain kem1, stronger effect = lower value 0.982 | locus YGL248W, strain PDE1, stronger effect = lower value 0.964 | locus YGR135W, strain pre9, stronger effect = lower value 0.997 | locus YGR229C, strain SMI1, stronger effect = lower value 0.904 | locus YGR252W, strain gcn5, stronger effect = lower value 0.952 | locus YHR027C, strain rpn1, stronger effect = lower value 0.991 | locus YHR079C, strain IRE1 (second series), stronger effect = lower value 1.01 | locus YHR094C, strain hxt1, stronger effect = lower value 1.01 | locus YHR129C, strain ARP1, stronger effect = lower value 1.01 | locus YHR200W, strain rpn10, stronger effect = lower value 1.02 | locus YIL066C, strain RNR3, stronger effect = lower value 0.996 | locus YIL073C, strain SPO22, stronger effect = lower value 1.11 | locus YIL125W, strain kgd1, stronger effect = lower value 1.01 | locus YIR030C, strain dcg1, stronger effect = lower value 1.01 | locus YJL095W, strain BCK1 (second series), stronger effect = lower value 1 | locus YJL134W, strain LCB3, stronger effect = lower value 1.01 | locus YJL154C, strain vps35, stronger effect = lower value 0.987 | locus YJL164C, strain tpk1, stronger effect = lower value 0.996 | locus YJL166W, strain qcr8, stronger effect = lower value 0.987 | locus YJL168C, strain set2, stronger effect = lower value 1.01 | locus YJL187C, strain SWE1 (second series), stronger effect = lower value 0.99 | locus YJR043C, strain POL32, stronger effect = lower value 0.95
active: locus YAL021C, strain ccr4, stronger effect = lower value 0.0628 | locus YAL026C, strain drs2, stronger effect = lower value 0.059 | locus YBR171W, strain sec66, stronger effect = lower value 0.0768 | locus YCR088W, strain abp1, stronger effect = lower value 0.0609 | locus YDL005C, strain med2, stronger effect = lower value 0.0884 | locus YDR001C, strain nth1, stronger effect = lower value 0.0792 | locus YDR069C, strain doa4, stronger effect = lower value 0.0722 | locus YDR137W, strain rgp1, stronger effect = lower value 0.252 | locus YDR159W, strain sac3, stronger effect = lower value 0.696 | locus YDR195W, strain ref2 0.132 | locus YDR334W, strain swr1, stronger effect = lower value 0.115 | locus YDR335W, strain msn5, stronger effect = lower value 0.508 | locus YDR392W, strain spt3, stronger effect = lower value 0.07 | locus YEL003W, strain gim4, stronger effect = lower value 0.0549 | locus YEL037C, strain rad23, stronger effect = lower value 0.193 | locus YEL061C, strain CIN8 (second series), stronger effect = lower value 0.064 | locus YER016W, strain bim1, stronger effect = lower value 0.819 | locus YER111C, strain swi4, stronger effect = lower value 0.0759 | locus YER155C, strain BEM2 (second series), stronger effect = lower value 0.778 | locus YFR010W, strain ubp6, stronger effect = lower value 0.065 | locus YGL086W, strain mad1, stronger effect = lower value 1.07 [resistant] | locus YGL227W, strain vid30, stronger effect = lower value 0.0641 | locus YGL240W, strain doc1, stronger effect = lower value 0.856 | locus YGL253W, strain hxk2, stronger effect = lower value 0.0796 | locus YHR013C, strain ard1, stronger effect = lower value 1.38 [resistant] | locus YHR079C, strain IRE1, stronger effect = lower value 0.111 | locus YHR142W, strain chs7, stronger effect = lower value 0.843 | locus YJL092W, strain hpr5, stronger effect = lower value 0.0636 | locus YJL115W, strain asf1, stronger effect = lower value 0.893 | locus YJL129C, strain trk1, stronger effect = lower value 0.0757
